From PubChem BioAssay (Tox21)
Records with an inconclusive call do not appear. The source made the active and inactive calls. Unless noted, the call rests on the fitted dose curve.

What was measured:
[1] = Nuclear factor erythroid 2-related factor 2/antioxidant responsive element (Nrf2/ARE) small molecule agonists: luciferase reporter gene qHTS assay in human keratinocytes (AID 1919969); further: nearly all actives have a fitted effect of over 35% in size; further: potency means the concentration at half of the fitted maximal effect
[2] = target: Gonadotropin-releasing hormone receptor (Homo sapiens) (UniProt P30968); test: Human gonadotropin-releasing hormone receptor (GnRHR) small molecule agonists, calcium flux assay in GnRHR-HEK293 cells (AID 1920063); further: nearly all actives have a fitted effect of over 35% in size; further: potency means the concentration at half of the fitted maximal effect
How it was run: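 HEK293 cells stably expressing human GnRHR were plated 18 h at 37 °C, loaded with calcium dye 1 h at 37 °C, then given compound in agonist mode; fluorescence (Ex/Em 480/540) read kinetically for 3 min at 1 s intervals.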

[3] = G protein-coupled receptor (GPCR) small molecule agonists, calcium flux assay: HEK293 wild type cell line counter screen (AID 1920065)
How it was run: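 Cells were plated and cultured 18 h at 37 C/5% CO2, then loaded with calcium dye for 1 h at 37 C. Compounds in DMSO were pin-transferred in agonist mode, and fluorescence (Ex/Em 480/540) was read kinetically for 3 min at 1 s intervals.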

[4] = p53 small molecule agonists, cell-based qHTS assay with human liver microsomes (AID 1963577)
How it was run: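 p53RE-bla reporter cells were pre-incubated 5 h at 37 C, then treated with compounds plus human liver microsomes (0.5 mg/mL final) and NADPH (0.5 mg/mL final) for 16 h at 37 C. Beta-lactamase activity was read by LiveBLAzer fluorescence after 2 h at room temperature.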

[5] = p53 small molecule agonists, cell-based qHTS assay with rat liver microsomes (AID 1963578)
How it was run: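 p53RE-bla cells were exposed to compounds together with rat liver microsomes (0.5 mg/mL final) and NADPH (0.5 mg/mL final) for 16 h at 37 C, then read by LiveBLAzer beta-lactamase fluorescence after 2 h at room temperature.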

[6] = p53 small molecule agonists, cell-based qHTS assay (AID 1963582; active means well fitted activation curve with a large enough effect in the signal ratio in the repeat runs, not every such curve was filed as active; the % refers to the signal ratio)
How it was run: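 p53RE-bla beta-lactamase reporter cells rested 5 h at 37 C/5% CO2, then received compounds in DMSO by pin transfer and were incubated 16 h at 37 C. LiveBLAzer B/G FRET substrate was loaded for 2 h at room temperature before fluorescence reading.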

[7] = target: 5-hydroxytryptamine receptor 2A (Homo sapiens) (UniProt P28223); test: 5-hydroxytryptamine receptor 2A (HTR2A) small molecule antagonists, cell-based qHTS assay (AID 1963586); further: nearly all actives have a fitted effect of over 45% in size; further: potency means the concentration at half of the fitted maximal effect
How it was run: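 Antagonist-mode intracellular calcium assay: DOI (4 nM) added after 5 min compound pre-incubation at room temperature to dye-loaded HTR2A-CHO cells. Fluorescence followed for 3 min, sampled every second.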

[8] = target: Beta-2 adrenergic receptor (Homo sapiens) (UniProt P07550); test: Adrenergic beta2 receptor (ADRB2) small molecule antagonists, cell-based qHTS assay (AID 1963592); further: nearly all actives have a fitted effect of over 50% in size; further: potency means the concentration at half of the fitted maximal effect
How it was run: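 Cells (CHO, stable ADRB2 overexpression) incubated 18-20hr at 37C; compounds added from DMSO; agonist mix (1nM isoproterenol, 100uM IBMX, 25uM Ro-20-1724) added; 0.5hr RT; d2-cAMP and anti-cAMP-cryptate added; 1hr RT; 665/615 nm read.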

[9] = target: D(2) dopamine receptor (Homo sapiens) (UniProt P14416); test: Dopamine D2 receptor (DRD2) small molecule agonists, cell-based qHTS assay (AID 1963594); further: nearly all actives have a fitted effect of over 35% in size; further: potency means the concentration at half of the fitted maximal effect
How it was run: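 HEK293 cells stably expressing human DRD2, pre-treated with PDE inhibitor Ro20-1724 (0.1 mM final) and compound 10 min at room temperature, then stimulated with NKH477 (200nM […]) for 30 min. cAMP read by HTRF (665/620 nm).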

[10] = target: KiSS-1 receptor (Homo sapiens) (UniProt Q969F8); test: Human kisspeptin (KISS1R) small molecule agonists, calcium flux assay in KISS1R-HEK293 cells (AID 1920064; active means well fitted activation curve with a large enough effect in the repeat runs)
How it was run: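 HEK293 cells stably expressing human KISS1R were plated 18 h at 37 °C, loaded with calcium dye for 1 h at 37 °C, then given compound by pin tool. Fluorescence (Ex/Em 480/540) was read kinetically for 3 min.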

[11] = p53 small molecule agonists, cell-based qHTS assay with human liver microsomes: qHTS cell viability counter screen (AID 1963579); further: nearly all actives have a fitted effect of over 45% in size; further: potency means the concentration at half of the fitted maximal effect
How it was run: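 p53RE-bla cells (4,000/well) were pre-incubated 5 h at 37 C, then given compounds in DMSO plus human liver microsomes (0.5 mg/mL final) and NADPH (0.5 mg/mL final) for 16 h at 37 C. Viability was read by CellTiter-Glo luminescence.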

[12] = p53 small molecule agonists, cell-based qHTS assay with rat liver microsomes: qHTS cell viability counter screen (AID 1963580); further: nearly all actives have a fitted effect of over 45% in size
How it was run: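 p53RE-bla HCT-116 cells were exposed 16 h at 37 C to compounds with rat liver microsomes (0.5 mg/mL) and NADPH (0.5 mg/mL). Viability was measured in the same wells as ATP content by CellTiter-Glo luminescence.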

[13] = target: 5-hydroxytryptamine receptor 2A (Homo sapiens) (UniProt P28223); test: 5-hydroxytryptamine receptor 2A (HTR2A) small molecule agonists, cell-based qHTS assay (AID 1963587); further: nearly all actives have a fitted effect of over 30% in size
How it was run: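 CHO cells stably expressing human HTR2A, plated 18 h, loaded with calcium dye 1 h at 37 C. Agonist mode: compounds added and intracellular calcium fluorescence recorded kinetically for 2 min at 1 sec intervals.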

[14] = target: Muscarinic acetylcholine receptor M1 (Homo sapiens) (UniProt P11229); test: Cholinergic receptor muscarinic 1 (CHRM1) small molecule antagonists, cell-based qHTS assay (AID 1963588); further: nearly all actives have a fitted effect of over 40% in size; further: potency means the concentration at half of the fitted maximal effect
How it was run: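 CHRM1-CHO calcium-flux assay, antagonist mode. Cells were seeded 18 h, dye-loaded 1 h at 37 C and given compound for 5 min at RT, then acetylcholine was added at 50nM. FDSS fluorescence was read 3 min; 15 concentrations, three runs.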

[15] = target: Muscarinic acetylcholine receptor M1 (Homo sapiens) (UniProt P11229); test: Cholinergic receptor muscarinic 1 (CHRM1) small molecule agonists, cell-based qHTS assay (AID 1963589); further: nearly all actives have a fitted effect of over 35% in size
How it was run: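 CHO cells stably expressing human CHRM1, seeded 18 h at 37 C/5% CO2, dye-loaded 1 h at 37 C, then given compound in agonist mode; intracellular calcium fluorescence read kinetically at 1 s intervals. Fifteen concentrations, three independent runs.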

[16] = cAMP Responsive Elements (CRE) small molecule antagonists, cell-based qHTS assay (AID 1963591; active means well fitted inhibition curve with a large enough effect in the signal ratio in the repeat runs, not every such curve was filed as active; the % refers to the signal ratio)
How it was run: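 CRE-bla HEK293T cells were plated 18 h at 37 °C/5% CO2, pinned with compound in DMSO, then stimulated with NKH477 at 0.25 uM final for 3 h. LiveBLAzer B/G FRET substrate was added and plates incubated 2 h at room temperature.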

[17] = target: D(2) dopamine receptor (Homo sapiens) (UniProt P14416); test: Dopamine D2 receptor (DRD2) small molecule antagonists, cell-based qHTS assay (AID 1963595; active means well fitted inhibition curve with a large enough effect in the signal ratio in the repeat runs, with a control signal flat; the % refers to the signal ratio)
How it was run: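 Readout: HTRF cAMP, cAMP-d2 competing with cellular cAMP for anti-cAMP cryptate, read after 1 h. Cells: DRD2-HEK293. Conditions: 0.1 mM Ro20-1724, 12 nM quinpirole, 200 nM NKH477, 30 min RT.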

[18] = p53 small molecule agonists, cell-based qHTS assay: qHTS cell viability counter screen (AID 1963581); further: nearly all actives have a fitted effect of over 45% in size; further: potency means the concentration at half of the fitted maximal effect
How it was run: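 p53RE-bla HCT-116 cells were exposed to compounds for 16 h at 37 C; after the beta-lactamase FRET read in the same wells, CellTiter-Glo was added and luminescence (intracellular ATP) read after 30 min at room temperature.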

[19] = cAMP Responsive Elements (CRE) small molecule agonists, cell-based qHTS assay (AID 1963590)
How it was run: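 CRE-bla HEK 293T cells in DMEM with 10% dialyzed FBS, NEAA, pyruvate and 25 mM HEPES were plated 18 h at 37 C/5% CO2, then exposed to compounds in DMSO for 3 h before LiveBLAzer B/G FRET substrate addition.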

[20] = target: Beta-2 adrenergic receptor (Homo sapiens) (UniProt P07550); test: Adrenergic beta2 receptor (ADRB2) small molecule agonists, cell-based qHTS assay (AID 1963593);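 further: CHO cells stably overexpressing human ADRB2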
How it was run: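 CHO cells stably over-expressing ADRB2 were plated overnight at 37C, then dosed with compounds plus a stimulation mix containing 100uM IBMX and 25uM Ro-20-1724 for 0.5hr at room temperature. cAMP was measured by HTRF competition, 1hr.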

Measured: Potency

Sequence of Muscarinic acetylcholine receptor M1 (Homo sapiens) (P11229 whole entry, looked up): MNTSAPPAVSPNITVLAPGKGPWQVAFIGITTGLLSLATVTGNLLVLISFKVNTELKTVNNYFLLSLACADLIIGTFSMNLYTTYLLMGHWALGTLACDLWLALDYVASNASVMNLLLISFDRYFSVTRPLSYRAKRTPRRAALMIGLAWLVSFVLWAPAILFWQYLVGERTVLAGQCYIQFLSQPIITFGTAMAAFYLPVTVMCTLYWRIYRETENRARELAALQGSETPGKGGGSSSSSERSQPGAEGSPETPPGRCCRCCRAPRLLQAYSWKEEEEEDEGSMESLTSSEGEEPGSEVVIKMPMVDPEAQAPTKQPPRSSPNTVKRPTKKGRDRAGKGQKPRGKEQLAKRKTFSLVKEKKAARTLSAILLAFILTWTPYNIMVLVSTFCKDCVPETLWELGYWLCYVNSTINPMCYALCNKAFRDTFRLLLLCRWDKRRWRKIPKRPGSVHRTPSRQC
Sequence of Gonadotropin-releasing hormone receptor (Homo sapiens) (P30968 whole entry, looked up): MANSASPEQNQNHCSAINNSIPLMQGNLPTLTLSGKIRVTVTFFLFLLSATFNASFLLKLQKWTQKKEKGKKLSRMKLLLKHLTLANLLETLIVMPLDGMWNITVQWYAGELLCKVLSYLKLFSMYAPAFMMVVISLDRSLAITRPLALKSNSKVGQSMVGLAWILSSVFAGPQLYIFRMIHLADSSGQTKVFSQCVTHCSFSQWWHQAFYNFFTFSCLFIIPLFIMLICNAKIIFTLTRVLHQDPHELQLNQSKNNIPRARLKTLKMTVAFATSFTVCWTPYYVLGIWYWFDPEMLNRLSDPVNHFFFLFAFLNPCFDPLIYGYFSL
Sequence of KiSS-1 receptor (Homo sapiens) (Q969F8 whole entry, looked up): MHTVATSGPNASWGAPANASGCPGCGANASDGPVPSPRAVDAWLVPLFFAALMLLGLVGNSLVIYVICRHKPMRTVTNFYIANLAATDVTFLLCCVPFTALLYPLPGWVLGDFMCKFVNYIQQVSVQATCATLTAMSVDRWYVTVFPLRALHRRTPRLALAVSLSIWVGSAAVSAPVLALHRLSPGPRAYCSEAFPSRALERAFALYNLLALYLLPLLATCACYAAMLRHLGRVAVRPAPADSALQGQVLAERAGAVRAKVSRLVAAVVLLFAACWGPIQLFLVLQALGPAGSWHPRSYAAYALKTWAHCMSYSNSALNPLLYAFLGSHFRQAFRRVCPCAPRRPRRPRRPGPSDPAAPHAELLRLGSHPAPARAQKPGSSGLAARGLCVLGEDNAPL
Sequence of Beta-2 adrenergic receptor (Homo sapiens) (P07550 whole entry, looked up): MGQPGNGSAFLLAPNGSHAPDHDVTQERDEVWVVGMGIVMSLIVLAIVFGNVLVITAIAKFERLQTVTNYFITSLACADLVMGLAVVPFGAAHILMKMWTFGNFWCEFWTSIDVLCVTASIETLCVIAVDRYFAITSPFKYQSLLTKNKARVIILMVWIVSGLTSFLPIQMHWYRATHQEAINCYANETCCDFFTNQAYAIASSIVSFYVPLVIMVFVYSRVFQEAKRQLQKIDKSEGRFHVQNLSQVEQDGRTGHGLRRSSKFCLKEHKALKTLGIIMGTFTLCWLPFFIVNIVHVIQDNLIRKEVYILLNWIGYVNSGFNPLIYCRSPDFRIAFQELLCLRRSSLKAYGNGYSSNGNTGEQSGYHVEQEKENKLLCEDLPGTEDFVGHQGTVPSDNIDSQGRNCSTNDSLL
Sequence of 5-hydroxytryptamine receptor 2A (Homo sapiens) (P28223 whole entry, looked up): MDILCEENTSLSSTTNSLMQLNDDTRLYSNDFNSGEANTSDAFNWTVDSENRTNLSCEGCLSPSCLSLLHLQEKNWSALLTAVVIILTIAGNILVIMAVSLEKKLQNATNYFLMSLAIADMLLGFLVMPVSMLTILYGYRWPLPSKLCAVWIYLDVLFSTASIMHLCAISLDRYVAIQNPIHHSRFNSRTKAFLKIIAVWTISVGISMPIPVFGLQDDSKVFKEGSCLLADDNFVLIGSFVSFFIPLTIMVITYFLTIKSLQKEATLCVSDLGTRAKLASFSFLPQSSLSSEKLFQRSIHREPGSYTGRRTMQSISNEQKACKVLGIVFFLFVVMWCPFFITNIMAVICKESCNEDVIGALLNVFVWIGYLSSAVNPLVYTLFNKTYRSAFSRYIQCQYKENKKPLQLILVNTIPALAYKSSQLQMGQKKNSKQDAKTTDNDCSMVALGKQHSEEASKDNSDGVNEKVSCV
Sequence of D(2) dopamine receptor (Homo sapiens) (P14416 whole entry, looked up): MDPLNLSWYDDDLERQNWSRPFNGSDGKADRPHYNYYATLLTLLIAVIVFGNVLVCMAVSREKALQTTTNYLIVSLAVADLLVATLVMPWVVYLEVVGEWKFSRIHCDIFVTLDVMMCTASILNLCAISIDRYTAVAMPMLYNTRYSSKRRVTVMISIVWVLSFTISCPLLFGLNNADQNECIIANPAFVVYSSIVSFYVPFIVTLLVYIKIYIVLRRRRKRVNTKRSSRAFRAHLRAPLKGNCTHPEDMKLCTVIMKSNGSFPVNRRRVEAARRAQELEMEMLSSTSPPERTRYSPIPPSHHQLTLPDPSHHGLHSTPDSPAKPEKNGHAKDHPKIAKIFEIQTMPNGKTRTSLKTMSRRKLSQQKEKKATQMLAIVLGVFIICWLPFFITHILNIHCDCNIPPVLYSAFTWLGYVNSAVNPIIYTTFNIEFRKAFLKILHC

CC(C)C1CCC(Cc2ccc(Cl)cc2)C1(O)Cn1cncn1 (configuration not stated)
active: [7] 37.1 µM | [8] 30.3 µM
inactive: [1] | [2] | [3] | [4] | [5] | [6] | [9]

O=[N+]([O-])c1cc(C(F)(F)F)cc([N+](=O)[O-])c1Cl
not listed: [3] | [4] | [5] | [6] | [18] | [19] | [20]
inactive: all other assays above

C[C@]12CC[C@H](O)C[C@H]1CC[C@@H]1[C@@H]2C[C@@H](O)[C@]2(C)[C@@H](C3=CC(=O)OC3)CC[C@]12O
active: [1] 3.44 µM | [18] 1.82 µM
inactive: [10] | [3] | [4] | [5] | [7] | [13] | [14] | [15] | [9] | [17]

c1cc2ccc3cccc4ccc(c1)c2c34
inactive: [1] | [2] | [10] | [3] | [13] | [14]

C=CC[C@]1(O)CC[C@H]2[C@@H]3CCC4=CC(=O)CCC4=C3C=C[C@@]21C
inactive: [1] | [10] | [3] | [4] | [11] | [12] | [6] | [7] | [14] | [8]

COC(=O)C(c1ccccc1)C1CCCCN1 (configuration not stated)
active: [14] 26.6 µM
not listed: [3] | [13]
inactive: all other assays above

CCSC(=O)Cl
not listed: [7] | [9] | [10] | [12] | [14] | [20]
inactive: all other assays above

CC(Cc1ccccc1)N(C)Cc1ccco1 (configuration not stated)
not listed: [3] | [6] | [7] | [8] | [9]
inactive: all other assays above

Nc1ccc([N+](=O)[O-])cc1Cl
not listed: [2] | [7] | [8] | [12] | [13] | [17]
inactive: all other assays above

Oc1ccc(C2(c3ccc(O)cc3)CCCCC2)cc1
inactive: [1] | [10] | [3] | [4] | [12] | [7] | [13] | [14] | [9] | [17]
active: [11] 43.3 µM

Oc1ccc([C@H]2CNCc3c2ccc(O)c3O)cc1O
active: [9] 17.4 µM
not listed: [3] | [4] | [5] | [6] | [7] | [8] | [13] | [20]
inactive: all other assays above

CC(C)(C)c1cc([N+](=O)[O-])cc([N+](=O)[O-])c1O
inactive: [10] | [11] | [7] | [13] | [14] | [15] | [8] | [9] | [17]
active: [1] 30.5 µM | [2] 38.8 µM

C=C(C)CN(CC)c1c([N+](=O)[O-])cc(C(F)(F)F)cc1[N+](=O)[O-]
active: [1] 54.5 µM
not listed: [3] | [5] | [14] | [20]
inactive: all other assays above

CC(C)(Cl)[N+](=O)[O-]
not listed: [2] | [16] | [20]
inactive: all other assays above

CCCCOCN(C(=O)CCl)c1c(CC)cccc1CC
active: [1] 24.3 µM
not listed: [6] | [9] | [10] | [13] | [16] | [17] | [19] | [20]
inactive: all other assays above

CC[C@H]1C[C@@H]2C[C@H]3c4[nH]c5ccc(OC)cc5c4CCN(C2)[C@@H]13
active: [1] 67.4 µM | [7] 0.293 µM
not listed: [2] | [8] | [16] | [18] | [19] | [20]
inactive: all other assays above

O=C1c2ccccc2C(=O)C1C(=O)C(c1ccccc1)c1ccccc1
not listed: [1] | [4] | [6] | [11] | [14] | [18] | [19] | [20]
inactive: all other assays above

CCC(C)c1cccc(C(C)CC)c1O (configuration not stated)
not listed: [1] | [4] | [7] | [12] | [14] | [16] | [19] | [20]
inactive: all other assays above

CC(=O)[O-].CC(=O)[O-].[Co+2]
not listed: [1] | [4] | [5] | [6] | [17] | [19]
inactive: all other assays above
